D2 ag-1 = HTS Assay for Allosteric Agonists of the Human D2 Dopamine Receptor: Primary Screen for Agonists | HEK293 T-REx D2 cells, calcium flux agonist mode | activation, % at 2 µM | 0.53% of 340,000 active | D(2) dopamine receptor (Homo sapiens), P14416;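 active = activation over 3 SD above normal in the single-dose calcium agonist read, cut at about 30% in these data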
Target sequence (P14416 whole entry, looked up): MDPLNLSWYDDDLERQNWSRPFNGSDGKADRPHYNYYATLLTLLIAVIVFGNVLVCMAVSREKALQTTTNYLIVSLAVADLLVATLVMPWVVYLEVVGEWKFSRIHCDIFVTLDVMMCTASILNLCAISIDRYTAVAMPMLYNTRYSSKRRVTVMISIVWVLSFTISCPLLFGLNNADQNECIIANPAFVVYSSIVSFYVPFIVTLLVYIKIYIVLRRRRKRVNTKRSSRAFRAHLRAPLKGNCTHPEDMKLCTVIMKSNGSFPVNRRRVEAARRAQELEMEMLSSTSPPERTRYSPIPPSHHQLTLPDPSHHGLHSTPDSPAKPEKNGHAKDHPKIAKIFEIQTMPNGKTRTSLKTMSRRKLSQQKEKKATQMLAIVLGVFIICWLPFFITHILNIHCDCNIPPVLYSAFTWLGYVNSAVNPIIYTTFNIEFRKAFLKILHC
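Agonism is scored from calcium flux in a force-coupled, inducible HEK293 cell line expressing D2, read kinetically for 180 s after compound addition against dopamine controls.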
D2 PAM-1 = Beta-Arrestin HTS for Positive Allosteric Modulators of the Human D2 Dopamine Receptor: Potentiators | D(2) dopamine receptor (Homo sapiens), P14416 | DiscoveRx D2 beta-arrestin cells, luminescence, 90 min; 100% = 57 uM dopamine signal | potentiation, % (no concentration beside the values) | 0.23% of 360,000 active; in the data active = potentiation above about 50%
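PathHunter D2 cells, attached overnight at 37 deg C, received compound in DMSO plus dopamine at EC20 (50 nM final) for 90 min at 37 deg C. Beta-arrestin recruitment was read as luminescence after 1 h with detection reagent at ambient temperature.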
D2 ag-2 = Beta-Arrestin HTS for Positive Allosteric Modulators of the Human D2 Dopamine Receptor: Agonists; DiscoveRx PathHunter D2 beta-arrestin, luminescence, 90 min; 100% = 57 uM dopamine signal; activation, % (no concentration beside the values); 0.084% of 360,000 active; in the data active = activation above about 40%
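DiscoveRx PathHunter D2 beta-arrestin cells (2,100/well) attached overnight, then compound-stimulated 90 min at 37 C in HBSS/10 mM HEPES/0.1% Tween-20 buffer; beta-galactosidase complementation read by luminescence after 1 h at ambient temperature. Dopamine 57 uM final (EC100) as control.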
D2 PAM-2 = HTS Assay for Positive Allosteric Modulators of the Human D2 Dopamine Receptor: Primary Screen for Potentiators; D(2) dopamine receptor (Homo sapiens), P14416; HEK293 T-REx D2, calcium flux, EC20 dopamine potentiation; potentiation, % at 10 µM; 0.34% of 340,000 active; AID 485347, 2010;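 active = potentiation over 3 SD above the plate norm, cut at about 30% in these data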
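Tetracycline-induced Hek293 Trex D2 cells, force-coupled to calcium, loaded with no-wash calcium dye. Compound added with 180 s kinetic read for agonism, then EC20 dopamine and a further 180 s read for potentiation.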
D2 antag = HTS Assay for Allosteric Antagonists of the Human D2 Dopamine Receptor: Primary Screen for Antagonists; inhibition, % at 10 µM; AID 485344, 2010; 2% of 340,000 active; D(2) dopamine receptor (Homo sapiens), P14416; HEK293 TREx D2 cells, calcium flux, dopamine EC80; in the data active = inhibition above about 30%; inactive = below that, where a call was filed
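Measurement of antagonist activity uses fluorescent calcium dye in inducible HEK293 T-REx D2 cells: 10 s baseline, compound addition with 180 s read, EC80 dopamine addition with a further 180 s read.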
A number is an active result; . = inactive; ? = inconclusive; / = no result shown; ! = not active in a repeat. Hits are enriched below; roughly 2.4% of the tested compounds scored in any of these assays.

SMILES	D2 ag-1	D2 PAM-1	D2 ag-2	D2 PAM-2	D2 antag
CCCc1cc(C(=O)Nc2ccc(F)c(Cl)c2)no1	.	.	.	.	35.1
CC1CN(C(=O)CCC(=O)NCc2cccs2)c2ccccc2O1 (stereo not given)	.	/	/	.	/
CS(=O)(=O)N(CC(=O)Nc1ccc2c(c1)OCCO2)c1ccc2c(c1)OCO2	.	.	.	47.6	.
CC(C)(C)c1cc(C(F)(F)F)nc(SCCCNC(=O)c2ccco2)n1	.	.	.	.	36
CCNC(=O)Cc1ccc(NC(=O)N2CCCCc3ccccc32)cc1	/	/	/	.	/
CCOC(=O)CSc1nc2c(sc(=S)n2-c2ccc(OCC)cc2)c(=O)[nH]1	.	.	.	.	.
COC(=O)/C(=C/c1ccccc1)NC(=O)c1ccco1	.	.	.	.	38.6
CC(C)CC(=O)Nc1ccc(C(=O)CN2C(=O)NC3(CCOc4ccccc43)C2=O)cc1 (stereo not given)	.	.	.	33	.
CCN(CC)CCCNC(=O)Cc1csc2nc(-c3ccc(Cl)cc3)cn12	.	/	/	.	/
CCOC(=O)c1csc(NC(=O)C(C)(C)C)n1	.	.	.	.	40.7
Cc1cc(C(=O)COC(=O)Cn2cnc3c2c(=O)n(C)c(=O)n3C)c(C)n1C	.	.	.	.	45.0
CC(C)CC(OC(=O)c1nsc(Cl)c1Cl)C(=O)NC1CCCC1 (stereo not given)	.	.	.	.	68.8
COc1ccc(C(=O)O/N=C(\N)c2ccc(Cl)cc2)cc1	.	.	?	.	.
CCOC(=O)CCn1cnc2onc(-c3cc(OC)ccc3Cl)c2c1=O	.	/	/	.	/
CCCOc1cc(N)ccc1C(=O)OCCN(CC)CC	.	.	.	.	.
O=CNC1CCCc2c1[nH]c1ccc(Cl)cc21 (stereo not given)	.	77.2	.	.	.
O=C(Cc1ccccc1)N1CCN(c2ccccc2F)CC1	.	.	.	.	.
COc1ccc(S(=O)(=O)N(CC(=O)Nc2ccc(C)cc2)c2ccc(C)cc2)cc1OC	.	/	/	.	/
O=C(N/N=C/c1ccc(OCC(=O)N2CCCCC2)cc1)c1ccccc1O	/	.	.	/	/
CCc1cccc(CN2CCC(CNC(=O)Nc3ccc(Cl)cc3)CC2)c1	.	.	.	.	35.5
COc1ccc(Cc2nnc(NC(=O)c3cccs3)s2)cc1OC	.	.	.	39.9	.
CCN(CC)C(=O)COc1ccc2oc(C)c(C(=O)OC(C)C)c2c1	.	.	.	.	31
COc1cc(OC)cc(C(=O)N/N=C/c2ccc(OC)c(COc3ccc(F)cc3)c2)c1	.	.	.	.	34
CCOc1ccc(NS(=O)(=O)c2ccc(NC(=O)N3CCCC3)cc2)cc1	.	/	/	.	/
COc1cc(Cn2c(=O)sc3ccccc32)ccc1OCCC(C)C	.	/	/	.	/
SMILES	D2 ag-1	D2 PAM-1	D2 ag-2	D2 PAM-2	D2 antag
CCCNS(=O)(=O)c1ccc(OCC(=O)OC)cc1	.	.	.	.	.
Cc1cccc(C)c1NC(=O)CN1C(=O)S/C(=C\c2cccn2-c2cccc(C(=O)O)c2)C1=O	.	.	.	.	.
C[C@H]1CN([C@@H](C)CO)C(=O)c2cccc(NS(=O)(=O)c3ccc(Cl)cc3)c2O[C@@H]1CN(C)CC1CCCCC1	/	.	.	/	/
S=C(Nc1ccc(Cl)cc1Cl)N1CCN(c2ccccn2)CC1	.	.	.	.	.
Cc1ccc(S(=O)(=O)N2CCN(C(=O)COC(=O)c3ccc(Cl)c(S(N)(=O)=O)c3)CC2)c(C)c1	/	.	.	/	/
Cc1cc(O)c(C(C)C)cc1N=Nc1ccccc1C(=O)O	.	.	.	.	.
O=C(CCn1c(=O)oc2ccccc21)Nc1ccccc1	.	.	.	.	.
Cc1ccc(S(=O)(=O)N2C[C@@H](C)[C@]3(C2)[C@H](O)[C@H](OC(=O)NCc2ccco2)C[C@H]2C(=O)N(c4ccccc4)C(=O)[C@H]23)cc1	/	/	.	/	/
Cc1nc2cc(OC3(C)CCN(Cc4ccc(OC(F)(F)F)cc4)C3)ccc2s1 (stereo not given)	/	.	.	/	/
COc1ccc(NC(=O)CC2SC(N3CCOCC3)=NC2=O)cc1OC (stereo not given)	.	.	.	.	72.8
CCn1cc(CN2CCC(C(=O)Nc3ccc(Oc4cccnc4)cc3)CC2)cn1	.	.	.	.	30.9
COc1ccc(NC2=NCC(=O)N2c2ccccc2F)cc1	.	.	.	.	37
O=C(CN1CCC(O)(c2ccccc2F)CC1)NCCc1c[nH]c2ccccc12	.	.	.	.	86.0
Cc1ccc(CC(=O)Nc2ncc([N+](=O)[O-])s2)cc1	.	67.4	.	.	.
CCOC(=O)/C(=C\c1ccc(OC)c(OC)c1)C(=O)c1cccnc1	.	.	.	40	.
CS(=O)(=O)c1ccc(Cl)c(S(=O)(=O)NCc2ccccc2)c1	.	.	.	.	35.0
CC1Nc2ccc(C(=O)NC3CCCCC3)cc2NC1=O (stereo not given)	.	.	.	.	.
O=C(O)c1ccnc(Cl)c1	.	.	.	.	32
COCCn1c(-c2ccc(NC(C)=O)cc2)nc2c1c(=O)[nH]c(=O)n2CC(C)C	.	.	.	.	31
Cc1ncoc1C(=O)N1CCc2c([nH]c3ccccc23)C1C1CCCCC1 (stereo not given)	.	.	.	.	.
COc1ccc(OCc2cc(C(=O)NCCN3CCCc4ccccc43)no2)c(Cl)c1	.	.	.	.	.
COc1ccc(S(=O)(=O)NCc2ccc(C(=O)NCCN(C)Cc3ccccc3)cc2)cc1	/	.	.	/	/
CC(=O)Oc1ccc(C(=O)Nc2ccc(C3(C#N)CCCC3)cc2)cc1	/	.	.	/	/
CN1CCC=C(C(=O)N2c3ccccc3Sc3ccc(Cl)cc32)C1	.	.	.	.	38.6
CCCCC[n+]1ccn(-c2nc3ccccc3nc2[N-]S(=O)(=O)c2ccc(C)cc2)c1	.	.	.	.	38
CCCC(=O)Nc1nc2nc(-c3ccccc3)cc(=O)n2[nH]1	.	.	.	.	32
Cc1cc(C)n2nc(C(=O)NCCc3ccccc3)nc2n1	.	.	.	.	.
CC(C(=O)Nc1ccccc1)N1CCN(c2ccccn2)CC1 (stereo not given)	40	.	.	.	.
Cc1ccc(C)c(N2CCN(CCCNC(=O)Cn3c(=O)c4cccn4c4cccnc43)CC2)c1	.	.	.	.	63
O=C1Cc2cc(S(=O)(=O)N3CCN(c4ccccc4)CC3)ccc2N1	.	.	.	.	.
